Bioassay records from PubChem.
IDH1 R132H inh = inhibitors of human mutant IDH1 R132H | O75874 | IDH1-R132H enzyme, NADPH consumption, diaphorase/resazurin fluorescence | Potency, µM (doses to about 76.6 µM), actives largely listed as inhibitors | 390,000 tested, 0.093% active; also: nearly all actives have a fitted effect of over 65% in size
Target sequence (O75874 whole entry R132H, stated change not applied): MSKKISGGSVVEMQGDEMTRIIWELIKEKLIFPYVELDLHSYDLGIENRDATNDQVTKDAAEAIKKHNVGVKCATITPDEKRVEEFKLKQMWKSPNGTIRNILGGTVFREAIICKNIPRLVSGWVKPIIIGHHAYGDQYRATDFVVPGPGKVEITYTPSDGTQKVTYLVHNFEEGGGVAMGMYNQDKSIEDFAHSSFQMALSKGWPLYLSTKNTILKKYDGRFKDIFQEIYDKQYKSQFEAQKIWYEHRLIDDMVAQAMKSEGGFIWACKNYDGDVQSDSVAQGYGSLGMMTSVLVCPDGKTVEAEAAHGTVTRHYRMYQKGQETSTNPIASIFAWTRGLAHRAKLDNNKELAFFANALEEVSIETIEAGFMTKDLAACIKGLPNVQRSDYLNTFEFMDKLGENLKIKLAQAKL
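IDH1-R132H (0.5 ug/mL) preincubated 30 min with compound, then NADPH (0.016 mM) and alpha-KG (2 mM) added; 80 min at RT, pH 7.5. Remaining NADPH coupled via diaphorase/resazurin to fluorescence (540/590 nm); concentration-response curves normalized to no-enzyme control.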
GLP1R cytotox = cytotoxicity in counter-screen for GLP-1R inverse agonists; HEK293 cAMP-luciferase reporter cells, luminescence, 24 h; Potency, µM (highest dose often 38.3 µM), hits mostly inhibitors; 410,000 tested, 0.13% active; AID 624418;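 also: loss of luciferase light is scored as toxicity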
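To flag toxic compounds, the library was rerun on cells for 24 hr at 37 deg C and 5% CO2. Viability-linked luminescence was captured 12 min after adding luciferase detection reagent.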
LDHA inh = blocks human lactate dehydrogenase A; purified LDHA, NADH/diaphorase-resazurin fluorescence; active compounds read low; activity change, % (values are at about 110 or 230 µM); 480,000 tested, 0.15% active; AID 1347041; in the data active = activity change below about -30%; inconclusive = mostly about -25% to -30%
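Human LDH5 (2 nM) was incubated with 0.06 mM NADH and 0.2 mM pyruvate for 5 min at room temperature in Tris pH 7.4. Remaining NADH was coupled through diaphorase/resazurin, and resorufin fluorescence was read at 0 and 20 min.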
PTHR1 ag = agonists of human PTHR1 parathyroid hormone receptor | 410,000 tested, 0.075% active | HEK293 GP2 PTHR1 cells, GloSensor cAMP luminescence, 1 h | Q03431 | Potency, µM (doses to about 115 µM), hits mostly activators; also: nearly all actives have a fitted effect of over 55% in size
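HEK-293-derived GP2 cells expressing PTHR1 and a GloSensor cAMP reporter, 3,000/well, plated overnight, given luciferin plus IBMX (each 0.5 mM as added) for 1 h at 37 °C, then compound for 1 h at 37 °C. Luminescence was read after 15 min at room temperature.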
GLP-1R inv ag = GLP-1 receptor (human) inverse agonism. P43220. HEK293 GLP-1R CRE-luciferase, luminescence, 24 h; GLP-1R form is constitutively active. Potency, µM (highest dose often 38.3 µM), hits mostly inhibitors. 410,000 tested, 1.6% active; also: nearly all actives have a fitted effect of over 55% in size
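Seeding at 200 cells/uL, 12 h culture, 24 hr compound treatment, then luciferase reagent and a luminescence read; cells are HEK293 stably expressing a constitutively active GLP-1R plus cAMP-responsive luciferase.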
GLP1R ag = activates the human GLP-1 receptor | P43220 | HEK293 GLP-1R CRE-luciferase, luminescence, 4-6 h; cells express a hypersensitive GLP-1R form | Potency, µM (titrated, usually from 45.6 µM), actives largely listed as activators | 380,000 tested, 0.007% active | AID 624172
A number is an active result; 0 = inactive; ? = inconclusive; - = no result given. Only some compounds are listed: those with a hit (about 1.7% of all), similar ones and a draw of the others. Unless noted, calls follow the shape of the dose curve; as a rule, active = well fitted curve in the direction sought with a large enough effect; inconclusive = small, poorly fitted or top-dose-only effect, or another doubt; inactive = no such curve, though single readings can be large; an effect the other way counts as inactive or inconclusive.

SMILES	IDH1 R132H inh	GLP1R cytotox	LDHA inh	PTHR1 ag	GLP-1R inv ag	GLP1R ag
CC(C)(C)c1cc(NC(=O)COc2ccc(Br)cc2)n(-c2ccccc2)n1	0	0	0	0	8.9µM	0
Cc1ccc(S(=O)(=O)N2CCCCC2)cc1NC(=O)CNC(C)c1ccc(Cl)c(Cl)c1 (stereo unspecified)	0	0	0	0	2.82µM	0
O=C(O)CCN1C(=O)/C(=C\c2cccc(OCC(=O)Nc3ccc(Cl)cc3)c2)SC1=S	0	?	0	0	0	0
COc1ccc(CCNc2ncnc3c2c(-c2ccccc2)cn3-c2cccc(Cl)c2)cc1OC	0	0	0	0	10µM	-
O=C(NC1CCCCC1)c1ccccc1NC(=O)C1CCN(S(=O)(=O)Cc2ccccc2)CC1	-	-	0	-	-	-
CCOc1ccccc1CN1CCN(Cc2cc3ccccc3[nH]2)CC1CCO (stereo unspecified)	0	0	0	0	10µM	0
CCCCCCN1C[C@H](O)[C@@H](n2cc(-c3ccc(F)cc3)nn2)C[C@@H]1c1ccccc1	0	0	0	0	5µM	0
O=C(Nc1nc(-c2ccc(Cl)s2)cs1)C1CC1	-	-	-34	-	-	-
CCOC(=O)c1c(/N=C/N(C)C)sc(/C=N/Nc2ccccc2)c1-c1ccccc1Cl	0	0	0	0	3.55µM	0
CCNC(=O)c1cccc(NC(=O)c2cc(=O)c3cc(C)ccc3o2)c1	-	-	0	-	-	-
CCc1cc2c(cc1C1(C)OCC(C)O1)C(C)(C)CCC2(C)C (stereo unspecified)	-	-	0	-	-	-
COc1cccc(C2c3c(-c4ccccc4O)n[nH]c3C(=O)N2Cc2cccnc2)c1 (stereo unspecified)	0	0	0	0	0	-
CSc1ccc(Cl)c(C(=O)NCCOc2cc(C(C)C)ccc2C)c1	0	0	0	0	11µM	0
COc1ccc(-c2ccc(-c3noc(-c4cc(OC)cc(OC)c4)n3)c(OC)n2)cc1	0	0	0	0	0	-
Cc1ccccc1S(=O)(=O)N1[C@@H](c2ccc(Cl)cc2)C(C(=O)O)=CC[C@H]1c1ccc(Cl)cc1	0	0	0	0	8.91µM	0
Nc1nc(N)c2cc([N+](=O)[O-])ccc2n1	0	0	-30.3	0	0	0
COc1ccc(C(=O)Nc2oc3ccccc3c(=O)c2-c2ccc(F)cc2)cc1	-	-	0	-	-	-
COC(=O)c1ccc(C23CC4(C2)[C@H](CN(Cc2cccnc2)[C@@H]4c2ccccc2)C3c2ccc(C(F)(F)F)cc2)cc1 (stereo partly specified)	0	0	0	0	?	0
Cc1ccc(NC(=O)c2cc(S(=O)(=O)NCCC3=CCCCC3)ccc2F)cc1F	0	0	0	0	2µM	0
CC(NC(=O)CCc1ccc(C#N)cc1)c1cccs1 (stereo unspecified)	-	-	0	-	-	-
CCCCCCCCCCOC1CCS(=O)(=O)C1 (stereo unspecified)	-	-	0	-	-	-
COCCN(Cc1ccccc1)C(=O)c1cccc(S(=O)(=O)N2CCN(Cc3ccccc3)CC2)c1	0	0	0	0	14µM	0
O=C(N/N=C/c1ccc[nH]1)c1sc2ccccc2c1Cl	0	?	0	0	10µM	0
CN1C(=S)SC(N(O)C(=O)Nc2ccc(Cl)c(Cl)c2)C1(C)C (stereo unspecified)	0	0	0	0	10µM	0
Cn1c(NCc2ccccc2)nc2c1c(=O)n(Cc1ccc(Cl)c(Cl)c1)c(=O)n2C	-	-	0	-	-	-
SMILES	IDH1 R132H inh	GLP1R cytotox	LDHA inh	PTHR1 ag	GLP-1R inv ag	GLP1R ag
N/C(COc1ccccc1Cl)=N\O	-	-	0	-	-	-
O=C(CC(c1ccccc1)c1ccccc1O)NCc1ccccc1Cl (stereo unspecified)	0	0	0	0	10µM	0
CCOC(=O)c1ccccc1NC(=O)N1CCc2c(sc(C)c2CC)C1c1ccccc1 (stereo unspecified)	0	0	0	0	0	-
CC(C)=CC1C(C(=O)NC2CCCCC2C(F)(F)F)C1(C)C (stereo unspecified)	-	-	0	-	-	-
Cc1noc(C)c1COc1cccc(C(=O)OCCOc2ccc(F)cc2)c1	0	0	0	0	10µM	0
COc1ccc(OC)c(NC(=O)c2ccc3c(SCC(=O)O)c4c(nc3c2)CCCC4)c1	?	0	0	0	0	0
Cc1ccccc1-c1ccc2c(c1)O[C@@H](CN(C)C(=O)Nc1ccc(C(F)(F)F)cc1)[C@H](C)CN([C@@H](C)CO)S2(=O)=O	0	0	0	0	6.31µM	0
Cc1cccc(OCC(O)Cn2c(=N)n(Cc3ccccc3)c3ccccc32)c1 (stereo unspecified)	0	0	0	0	?	0
CC(C)n1nc(C(=O)NC2CCN(Cc3ccccc3)C2)c2ccccc2c1=O (stereo unspecified)	-	-	0	-	-	-
O=[N+]([O-])c1ccccc1S(=O)(=O)Nc1ccc(Nc2ccccc2)cc1	-	-	0	-	-	-
CCCNC(=O)NC(=O)COC(=O)c1sccc1C	-	-	0	-	-	-
CCc1cc(C(=O)N/N=C/c2ccc(O)cc2)c2ccccc2n1	0	0	0	0	0	0
O=C(NNc1ccc(Cl)cc1)C1CCC1	0	0	0	0	?	0
Cc1ccc([C@H]2C(C(=O)O)=CC[C@@H](c3ccc(Cl)cc3)N2S(=O)(=O)c2ccccc2C)cc1	0	0	0	0	?	0
CCCC(NC(=S)NCC1CCCO1)C12CC3CC(CC(C3)C1)C2 (stereo unspecified)	0	?	0	0	5.6µM	0
O=C(Nc1ccc(N2CCCCC2)cc1)c1nn(-c2ccccc2)c(=O)c2ccccc12	-	-	0	-	-	-
Cc1ccc(CNC(=O)C(Cc2ccccc2)n2cccc2)cc1 (stereo unspecified)	0	0	0	0	?	0
CCCCN(c1ccccc1)S(=O)(=O)c1cccc(C(=O)Nc2c(C)n(C)n(-c3ccccc3)c2=O)c1	0	0	0	0	11µM	0
CC(=O)c1c(F)cccc1N1CCN(c2cccc(C(F)(F)F)c2)CC1	-	-	0	-	-	-
Oc1ccc(CCc2ccccc2F)c2cccnc12	-	-	0	-	-	-
COc1ccc(NS(=O)(=O)c2cc(C(=O)N3CCCCCC3)cs2)c(OC)c1	-	-	0	-	-	-
CCN(CCNCC(O)COCc1ccc(Cl)cc1)c1cccc(C)c1 (stereo unspecified)	0	?	?	0	10µM	0
C=CCNC(=S)N/N=C/C1=CCC2CC1C2(C)C (stereo unspecified)	-	-	0	-	-	-
CCC(CC)C(=O)N1N=C(c2ccc(NS(C)(=O)=O)cc2)CC1c1ccc(C)cc1 (stereo unspecified)	0	0	0	0	8.9µM	0
CSc1nc2n(n1)C(c1ccccc1)C1=C(CCCC1=O)N2 (stereo unspecified)	-	-	0	-	-	-
Cc1cc2cc(CN(CCN(C)C)C(=S)NCc3ccco3)c(=O)[nH]c2cc1C	0	0	0	0	?	0
CCC(Sc1nc2nccnc2c(=O)n1Cc1ccc(OC)cc1)C(=O)Nc1ccc(OC)cc1 (stereo unspecified)	-	-	0	-	-	-
CC1CCN(CC(O)COC2CC(C)CCC2C(C)C)CC1 (stereo unspecified)	0	?	0	0	0	0
O=C1/C(=C/c2cccc([N+](=O)[O-])c2)CCc2ccccc21	0	0	0	0	0	0
